PubChem BioAssay AID2284061 (EPA ToxCast)
Inconclusive results are not listed. Calls of active or inactive are those of the source. Rule for the calls: active = hit-call score of the fitted dose curve at least 0.9, where 1 is the maximum; inconclusive = response in the unintended direction; inactive = score below 0.9.

Each molecule was assayed against human Akt3 (PKBgamma) AGC Kinase, AKT3 (gene 10000) (UniProt Q9Y243) (assay: ERF_FR_ENZ_hAKT3: Eurofins (ERF) Enzymatic Radiometric [Km ATP] KinaseProfiler LeadHunter Assay for human Akt3 (PKBgamma) AGC Kinase).
human Akt3 (PKBgamma) AGC Kinase, AKT3 (gene 10000), sequence (Q9Y243 whole entry, looked up): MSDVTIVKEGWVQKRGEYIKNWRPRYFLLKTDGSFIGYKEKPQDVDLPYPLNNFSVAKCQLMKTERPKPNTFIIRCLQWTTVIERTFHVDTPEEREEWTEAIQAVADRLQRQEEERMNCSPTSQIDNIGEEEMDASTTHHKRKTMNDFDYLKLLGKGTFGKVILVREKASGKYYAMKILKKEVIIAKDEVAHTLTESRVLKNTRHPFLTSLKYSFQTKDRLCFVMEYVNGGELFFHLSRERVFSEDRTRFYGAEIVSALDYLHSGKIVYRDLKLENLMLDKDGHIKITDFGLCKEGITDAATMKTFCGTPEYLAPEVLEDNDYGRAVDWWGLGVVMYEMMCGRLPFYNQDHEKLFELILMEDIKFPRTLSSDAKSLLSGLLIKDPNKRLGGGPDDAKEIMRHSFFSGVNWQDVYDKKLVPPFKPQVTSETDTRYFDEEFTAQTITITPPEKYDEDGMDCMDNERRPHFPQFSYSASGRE
Description: ERF_FR_ENZ_hAKT3 is a biochemical, single-readout assay that uses extracted gene-proteins in a cell-free assay. Measurements were taken 0.5 hour after chemical dosing in a 96-well plate. See Akt3 (PKBgamma) Human AGC Kinase Enzymatic LANCE Assay [Km ATP], Cerep.ERF_FR_ENZ_hAKT3 is an assay component calculated from the ERF_FR_ENZ_hAKT3 assay. It is designed to measure enzyme activity using a type of enzyme reporter as detected by fluorescence intensity with LANCE technology.Data from the assay component ERF_FR_ENZ_hAKT3 was analyzed at the assay endpoint, ERF_FR_ENZ_hAKT3, in the positive analysis fitting direction relative to DMSO as the negative control and baseline of activity. Using a type of enzyme reporter, loss-of-signal activity can be used to understand changes in enzymatic activity as they relate to gene AKT3. To generalize the intended target to other relatable targets, this assay endpoint is annotated to the kinase intended target family, where the subfamily is serine/threonine kinase.
PKBb (h) is incubated with 8 mM MOPS pH 7.0, 0.2 mM EDTA, 30 uM […], 10 mM MgAcetate and [g- 33P]-ATP (specific activity and concentration as required). The reaction is initiated by the addition of the Mg/ATP mix. After incubation for 40 minutes at room temperature, the reaction is stopped by the addition of phosphoric acid to a concentration of 0.5%. […]

Row | Compound | outcome
1 | COc1cc(CCC(=O)CC(=O)CCc2ccc(O)c(OC)c2)ccc1O | inactive
2 | O=C(/C=C/c1ccc(O)cc1)CC(=O)/C=C/c1ccc(O)cc1 | inactive
